An excerpt weighted towards active compounds, which were near 7% of everything screened.
PLK1 PBD inh: qHTS for Inhibitors of PLK1-PDB (polo-like kinase 1 - polo-box domain): Primary Screen; 360,000 compounds, 2.8% hits; Plk1 PBD binding of FITC phosphopeptide, fluorescence polarization; AID 720504, 2013; Potency, µM, for the others: max response, negative = inhibition, usual class: inhibitors; also: potency is read from the fitted curve at half-maximal effect; series mostly up to about 57 µM; % is scaled to controls: 0 for no effect and ±100 for the full control effect; nearly all actives have a fitted effect of over 65% in size
GCN5L2 inh: qHTS Assay for Inhibitors of GCN5L2 | Histone acetyltransferase KAT2A (Homo sapiens), Q92830 | GCN5L2 HAT assay, ThioGlo1 CoA-SH fluorescence | Potency, µM (top dose mostly 58.9 µM), inactives show at the top dose activity change, negative = inhibition, usual class: inhibitors | 390,000 compounds, 0.21% hits | AID 504327, 2011; also: potency is read from the fitted curve at half-maximal effect; % is scaled to controls: 0 for no effect and ±100 for the full control effect
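Compounds, pin-transferred from DMSO stocks, meet 20nM GCN5L2 for 15 min before the reaction begins with H3(1-25) peptide (75uM) and acetyl-CoA (70uM). Thiol-reactive ThioGlo1 reports CoA release over 20 min at room temperature.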
BAZ2B inh: qHTS Assay for Inhibitors of BAZ2B | Bromodomain adjacent to zinc finger domain protein 2B (Homo sapiens), Q9UIF8 | AlphaScreen BAZ2B-H3K14Ac peptide displacement | Potency, µM (titrated, usually from 114 µM), without a hit: top-dose activity change, negative = inhibition, hits mostly inhibitors | 360,000 compounds, 4.4% hits | AID 504333, 2011; also: potency is read from the fitted curve at half-maximal effect; % is scaled to controls: 0 for no effect and ±100 for the full control effect; nearly all actives have a fitted effect of over 60% in size
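BAZ2B (50 nM) with biotin-H3(5-23)K14Ac peptide (50 nM) in PBS pH 7.4, 0.01% Tween-20, preformed 30 min, then compound 30 min at room temperature; top concentration 110uM. AlphaScreen streptavidin donor/nickel chelate acceptor beads (10 ug/mL final), 20 min dark, signal read.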
HP1b binding inh: HTS for Inhibitors of HP1-beta Chromodomain Interactions with Methylated Histone Tails; AID 540317, 2011; 390,000 compounds, 0.56% hits; Potency, µM (doses to about 114 µM), inactives show top-dose activity change, negative = inhibition, usual class: inhibitors; Chromobox protein homolog 1 (Homo sapiens), P83916; AlphaScreen HP1-beta / biotin-H3K9me3 peptide binding; also: potency is read from the fitted curve at half-maximal effect; nearly all actives have a fitted effect of over 70% in size
Target sequence (P83916 whole entry, looked up): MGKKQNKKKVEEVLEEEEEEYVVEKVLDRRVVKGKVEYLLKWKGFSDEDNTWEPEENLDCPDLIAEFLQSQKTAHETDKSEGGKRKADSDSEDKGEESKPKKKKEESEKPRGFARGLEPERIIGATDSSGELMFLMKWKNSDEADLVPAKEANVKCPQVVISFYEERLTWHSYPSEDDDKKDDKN
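Compound inhibition of the preformed complex between 50 nM HP1-beta and 50 nM biotinylated H3K9me3 peptide was read by AlphaScreen. Buffer was PBS pH 7.4 with 0.01% Tween-20. Incubations ran 30 min at room temperature, with 10 ug/mL donor/acceptor beads.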
JMJD2A Tudor: qHTS Assay for Inhibitors of JMJD2A-Tudor Domain; AlphaScreen JMJD2A-Tudor / H3K4me3 peptide binding; Lysine-specific demethylase 4A (Homo sapiens), O75164; 390,000 compounds, 4.4% hits; AID 504339, 2011; Potency, µM (series often up to 114 µM), for inactives: at the top dose activity change, negative = inhibition, hits mostly inhibitors; also: potency is read from the fitted curve at half-maximal effect; % is scaled to controls: 0 for no effect and ±100 for the full control effect; nearly all actives have a fitted effect of over 50% in size
PI5P4K alpha inh: qHTS for Inhibitors of phosphatidylinositol 5-phosphate 4-kinase (PI5P4K). Phosphatidylinositol 5-phosphate 4-kinase type-2 alpha (Homo sapiens), P48426. 330,000 compounds, 1.2% hits. AID 652105, 2013. max response, %. PI5P4Kalpha enzyme, ADP-Glo luminescence, 60 min; stronger effect = lower value; active = max response of -50% or lower; inconclusive = between -30% and -50%; inactive = -30% or higher; also: value at the top dose of about 77 µM; % is scaled to controls: 0 for no effect and ±100 for the full control effect
Target sequence (P48426 whole entry, looked up): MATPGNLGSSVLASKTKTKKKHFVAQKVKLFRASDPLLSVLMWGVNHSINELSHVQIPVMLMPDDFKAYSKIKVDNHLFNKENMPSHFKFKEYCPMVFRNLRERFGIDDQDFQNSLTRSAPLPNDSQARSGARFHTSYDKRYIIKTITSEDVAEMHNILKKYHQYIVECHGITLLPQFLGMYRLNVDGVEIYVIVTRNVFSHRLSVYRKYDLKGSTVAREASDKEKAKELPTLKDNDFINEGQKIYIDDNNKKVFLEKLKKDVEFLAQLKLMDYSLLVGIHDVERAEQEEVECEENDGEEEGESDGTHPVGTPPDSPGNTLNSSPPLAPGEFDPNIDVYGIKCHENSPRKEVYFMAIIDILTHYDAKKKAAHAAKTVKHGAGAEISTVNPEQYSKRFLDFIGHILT
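ADP-Glo luminescence end-point read after a 60 min room-temperature kinase reaction of PI5P4Kalpha plus substrate, initiated with ATP at 5 microM final. Buffer: 0.038 M HEPES pH 7.4, EGTA, 0.1% CHAPS, 5% DMSO.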
An asterisk follows results filed as active; u = inconclusive; x = not tested or not shown; ! = a repeat was not active; [ ] = another dose, or the depositor's remark. Unless noted, calls follow the shape of the dose curve; as a rule, active = well fitted curve in the direction sought with a large enough effect; inconclusive = small, poorly fitted or top-dose-only effect, or another doubt; inactive = no such curve, though single readings can be large; an effect the other way counts as inactive or inconclusive.

SMILES	PLK1 PBD inh	GCN5L2 inh	BAZ2B inh	HP1b binding inh	JMJD2A Tudor	PI5P4K alpha inh
CSC(=S)N/N=C/c1ccccc1	-19.9%	-3.3%	12.6µM*	-4.3%	u	-5.1
Cc1oc(C(=O)O)cc1CSCc1cc(C(=O)O)c(C)o1	u	-8.0%	-5.9%	11.3%	89.1µM*	-18.2
Cc1cc2c(cc1S(=O)(=O)N1CCN(c3cccc(C(F)(F)F)c3)CC1)OCC(=O)N2	21.2µM*	-1.4%	u	18.3%	u	-3.6
Cc1ccccc1Cn1cc(CCC(=O)NCc2cccc(Br)c2)c2ccccc21	x	-8.3%	u	24.1%	-11.4%	x
CC(C)c1nc(C(=O)N2CCc3c([nH]c4ccccc34)C2c2ccccn2)cs1 (stereo not drawn)	-18.5%	-10.1%	22.4µM*	-17.9%	56.2µM*	-0.8
COCCNCCCOc1ccc(Cl)cc1Br	-8.4%	-0.2%	50.1µM*	u	7.94µM*	-2.9
CC(C)(C)S(=O)(=O)N1Cc2ccc(CO)cc2[C@@H]1CCO	-1.7%	x	x	40.0%	-0.7%	-4.8
O=C(COC(=O)c1c(F)cccc1F)Nc1ccc(N2CCCCC2)cc1	1.7%	-3.7%	x	3.6%	-29.5%	0.2
CC(=O)Nc1ccc(C)cc1-c1nc2ccccc2n(CC(=O)Nc2cc(Cl)ccc2C)c1=O	x	-3.0%	u	6.8%	-18.5%	x
Oc1c(Br)cc(Br)cc1CNc1cnc2ccccc2c1	-16.9%	-12.6%	u	4.9%	u	6.5
O=S(=O)(c1ccc(F)cc1)N1CCN(CC2CC3C=CC2C3)CC1 (stereo not drawn)	-6.2%	-4.5%	50.1µM*	u	11.2µM*	-6.8
O=C(Nc1ccc(N2CCOCC2)cc1N1CCOCC1)c1ccco1	26.7µM*	-3.3%	1.9%	u	56.2µM*	-9.4
CCCCN(C(=O)CCC(=O)O)C1CC(=O)N(c2ccc(OCCC)cc2)C1=O (stereo not drawn)	0.7%	-5.3%	-2.9%	17.5%	1.6%	1.3
Nc1nonc1-c1nc2ccccc2n1CC(=O)Nc1cccc(C(F)(F)F)c1	x	-8.3%	0.4%	87.2%	-10.7%	x
Cc1nnc(SCC(=O)Nc2ccc3c(c2)OCCO3)n1N	-4.6%	-0.3%	3.2%	15.2%	-14.7%	-4.6
Cc1nn(C)c(C)c1NC(=O)c1ccc(Cl)cc1	29.9µM*	-4.1%	-3.4%	-9.3%	u	-10.4
Cc1n[nH]c(=S)n1/N=C/c1ccc(-c2ccc(Cl)cc2)o1	1.1%	x	x	43.7%	-9.1%	-0.6
CCCCCCCCCCCCCCCC[n+]1ccc(/C=N/O)cc1	-0.8%	-2.3%	5.6%	-3.6%	-25.3%	-59.8*
C=CCNC(=O)CN1CCN(C(c2ccccc2)c2ccccc2)CC1	-5.0%	-13.3%	50.1µM*	u	20µM*	-4.8
C=CCC(NC(C)c1ccccc1)c1ccco1 (stereo not drawn)	-11.7%	-4.4%	50.1µM*	u	2.51µM*	x
O=C(Nc1nc(=S)ss1)c1ccc(Cl)cc1Cl	15µM*	-7.2%	-27.5%	u	-3.9%[57.1 µM]	u
Cc1ccc(CCNC(=O)CNS(=O)(=O)c2ccc3nc(C)sc3c2)cc1	-15.4%	-1.9%	-1.8%	64.5%	-7.4%	0.1
O=C(O)CN1C(=O)/C(=C/c2ccc(N3CCCCC3)o2)SC1=S	-5.9%	-19.2%	35.5µM*	u	u	u
CC1CCCCN1Cc1c(O)ccc2c(=O)c(-c3ccc(Cl)cc3)coc12 (stereo not drawn)	-6.3%	-18.3%	-2.5%	28.9%	79.4µM*!	1.0
CN(c1ccc(OCC(=O)OCC(=O)Nc2ccc(Br)cc2)cc1)S(=O)(=O)c1cccs1	-1.9%	-12.4%	-2.0%	4.9%	-17.7%	2.3
SMILES	PLK1 PBD inh	GCN5L2 inh	BAZ2B inh	HP1b binding inh	JMJD2A Tudor	PI5P4K alpha inh
COc1ccc(NC(=O)Nc2c[nH]c(=O)[nH]c2=O)cc1OC	-8.6%	2.0%	0.2%	94.4%	2.8%	-4.6
CCOc1cc(C(F)(F)F)cnc1/C(N)=N/O	-9.4%	-7.6%	-37.1%	17.0%	u	-2.5
O=C(CCC(=O)c1cccs1)OCc1nnc(-c2ccccc2)o1	26.7µM*	-1.6%	4.4%	u	50.1µM*	-9.0
COc1ccc(NC(=O)C2=C(C)Nc3nc(SCc4ccccc4C)nn3C2c2ccc(Br)cc2)cc1 (stereo not drawn)	x	-9.1%	2.6%	4.4%	-17.1%	x
Cc1ccc2nc(-c3ccc(O)cc3)oc2c1	7.5%	2.0%	-22.1%	26.8%	-13.7%	7.8
CCOc1ccc(CC(=O)Nc2c(C(=O)c3ccc(F)cc3)oc3ccccc23)cc1OCC	x	-7.3%	-14.0%	7.8%	-11.6%	x
CCOC(=O)/C=C1\CN(C(C)c2ccccc2)S(=O)(=O)c2ccccc21 (stereo not drawn)	-19.2%	-9.7%	-13.4%	12.7%	79.4µM*	-22.1
COc1ccc(C(=O)OCC(=O)Nc2sccc2C(N)=O)cc1OC	-0.1%	-10.9%	0.7%	36.3%	-5.6%	-7.2
O=C(Nc1ccc(N2CCN(C(=O)c3cccs3)CC2)c(Cl)c1)c1ccco1	-20.9%	-4.5%[0.501 µM]	-3.1%	17.0%	-12.2%	x
CC(C)Cc1nn2c(=O)cc(COC(=O)c3ccc4c(c3)OCO4)nc2s1	x	-3.8%	-3.9%	3.2%	-8.3%	x
O=C(/C=C/c1ccco1)NCC(=O)N/N=C/c1ccc(Cl)cc1	-9.0%	-3.8%	-18.7%	22.6%	-20.1%	-29.5
C=C(C)C(=O)Nc1ccc2c(c1)OCCOCCOCCO2	-20.8%	1.5%	11.2µM*	12.6µM*	17.8µM*	-73.8*
CC(C)c1ccc2occ(CC(=O)N(Cc3ccc(F)cc3)C3CCS(=O)(=O)C3)c2c1 (stereo not drawn)	x	-9.9%	-9.4%	20.0%	-24.0%	x
CC(=O)NCCNc1nc2cc(-c3cc(F)ccc3C)sc2c(=O)n1C	-8.9%	x	x	x	x	3.3
CC1(C(=O)NCCC(F)(F)F)Cc2c(-c3ccccc3)ccnc2O1 (stereo not drawn)	-10.0%	x	x	x	x	-1.8
O=C(Nc1ncn[nH]1)c1ccc(Cl)cc1Cl	-6.1%	-16.5%	50.1µM*	33.4%	-25.6%	8.9
C=CCn1c(SCC(=O)Nc2ccccc2-c2ccccc2)nc2cc(C(=O)O)ccc2c1=O	-4.8%	-8.6%	-8.2%	42.1%	6.2%	-54.5*
COc1ccccc1CNC(=O)C(C)n1ccc2cc(S(=O)(=O)N3CCCC3)ccc21 (stereo not drawn)	x	-2.3%	-19.9%	13.6%	-17.6%	x
O=C(NCC1CCCO1)c1cc(-c2ccco2)nc2ccccc12 (stereo not drawn)	u	u	50.1µM*	u	-8.4%[11.4 µM]	u
Cc1cccn2c(=S)[nH]nc12	0.5%	x	x	70.8µM*	2.82µM*	-59.0*
CCN(CC)CC(=O)Nc1ccc(C)cc1C(=O)c1ccccc1	-1.1%	3.8%	1.3%	9.2%	-13.8%	1.6
Cc1ccc(-n2c(O)c(/C=N/n3cnnc3)c3ccccc3c2=O)cc1	u	u	50.1µM*	-4.0%	56.2µM*	x
